# Giardia kill = Small Molecules that selectively kill Giardia lamblia: qHTS; AID 540267, 2011; activity change, % at 7.66 µM, hits read low; 340,000 compounds, 0.15% hits; Giardia lamblia trophozoite viability; in the data active means activity change below about -80%; inconclusive means between about -30% and that limit;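 further: parasites exposed to compound for two days anaerobically before the ATP read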
#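 Trophozoite viability was measured as ATP-dependent luminescence, read 15-30 min after reagent addition. Before that, parasites at 100 cells/well were exposed to compounds for 48 h, anaerobically, at 37 deg C.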
# IL-1B inflam inh = qHTS for Inhibitors of Inflammasome Signaling: IL-1-beta AlphaLISA Primary Screen; THP-1 LPS/ATP IL-1B secretion, AlphaLISA, 16 h; hits give low values; activity change, % at 57.5 µM; 360,000 compounds, 4.7% hits; AID 743279, 2014; in the data active means activity change below about -50%; inconclusive means mostly about -30% to -49%
#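 Secreted IL-1B measured by AlphaLISA bead assay after 16 h compound exposure of THP-1 cells; compounds (final up to 57.5 uM) added 1 h before LPS (250 ng/mL) and ATP (1.25 mM) stimulation; lower signal means less secretion.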
# TDP1 cell noCPT = qHTS for Inhibitors of human tyrosyl-DNA phosphodiesterase 1 (TDP1): qHTS in cells in absence of CPT. DT40 Tdp1-/- hTDP1 cells, no CPT, ATP luminescence, 48 h. Potency, µM (series often up to 46.2 µM), without a hit: at the highest dose activity change, negative = growth inhibition, actives largely listed as inhibitors. 420,000 compounds, 15% hits. AID 686978, 2013; further: potency means the concentration at half of the fitted maximal effect; nearly all actives have a fitted effect of over 55% in size
#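 Readout: luminescence from CellTiter-Glo after 30 min in the dark at RT. Cells: DT40 Tdp1-/- with stable hTDP1, 400/well. Exposure: compounds alone, ≥48 hr, 37 °C.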
# TDP1 block = qHTS Assay for Inhibitors of Tyrosyl-DNA Phosphodiesterase (TDP1) | Tyrosyl-DNA phosphodiesterase 1 (Homo sapiens), Q9NUW8 | recombinant TDP1, AlphaScreen DNA substrate cleavage | Potency, µM (titrated, usually from 130 µM), inactives show at the top dose activity change, negative = inhibition, usual class: inhibitors | 350,000 compounds, 0.28% hits; further: potency means the concentration at half of the fitted maximal effect; nearly all actives have a fitted effect of over 40% in size
# Target sequence (Q9NUW8 whole entry, looked up): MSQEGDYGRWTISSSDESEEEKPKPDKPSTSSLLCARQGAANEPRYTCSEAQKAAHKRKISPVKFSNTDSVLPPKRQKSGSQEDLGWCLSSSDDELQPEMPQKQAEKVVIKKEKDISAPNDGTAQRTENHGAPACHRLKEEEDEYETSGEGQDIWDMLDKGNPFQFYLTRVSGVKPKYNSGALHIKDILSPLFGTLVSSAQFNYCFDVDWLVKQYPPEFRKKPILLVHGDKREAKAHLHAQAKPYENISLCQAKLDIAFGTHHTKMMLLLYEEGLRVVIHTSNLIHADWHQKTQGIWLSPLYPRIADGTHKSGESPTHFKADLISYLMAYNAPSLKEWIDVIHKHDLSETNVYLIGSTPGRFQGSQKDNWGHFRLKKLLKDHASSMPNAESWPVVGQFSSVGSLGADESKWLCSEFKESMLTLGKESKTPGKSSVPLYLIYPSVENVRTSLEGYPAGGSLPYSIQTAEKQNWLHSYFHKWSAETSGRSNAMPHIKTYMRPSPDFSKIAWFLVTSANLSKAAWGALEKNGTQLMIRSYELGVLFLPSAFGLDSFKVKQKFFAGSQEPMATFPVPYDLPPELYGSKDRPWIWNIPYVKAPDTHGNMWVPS
#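 Signal: AlphaScreen proximity between streptavidin donor and anti-FITC acceptor beads on intact substrate. Reaction: Tdp1 1 nM, substrate 15 nM final, 5 min RT after 15 min compound preincubation.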
# DT40 TDP1 CPT = qHTS for Inhibitors of human tyrosyl-DNA phosphodiesterase 1 (TDP1): qHTS in cells in presence of CPT. 420,000 compounds, 12% hits. Potency, µM (series often up to 46.2 µM), without a hit: top-dose activity change, negative = growth inhibition, usual class: inhibitors. chicken DT40 Tdp1-/-;hTDP1 cells + 20 nM CPT, ATP luminescence, 48 h; further: potency means the concentration at half of the fitted maximal effect; nearly all actives have a fitted effect of over 55% in size
#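 Chicken DT40 Tdp1-/- cells complemented with human TDP1, 400 cells/well, exposed to compounds plus 20 nM camptothecin for at least 48 h at 37 C; viability read as ATP content by CellTiter-Glo luminescence.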
# ELG1 DNA repair = qHTS screen for small molecules that inhibit ELG1-dependent DNA repair in human embryonic kidney (HEK293T) cells expressing luciferase-tagged ELG1. HEK293T ELG1-luciferase reporter, luminescence, 16 h; DNA damage induced by 5-fluorouridine. Potency, µM (highest dose often 46.1 µM), without a hit: at the top dose activity change, negative = inhibition, hits mostly inhibitors. 330,000 compounds, 2.3% hits; further: potency means the concentration at half of the fitted maximal effect; nearly all actives have a fitted effect of over 55% in size
#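 Step one: seed 2,000 cells per well. Step two: pin-transfer compound or DMSO alongside 5-fluorouridine. Step three: incubate 16 hr, 37 °C, 5% CO2. Step four: add ONE-Glo, wait 30 min, read luminescence.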
# * = called active by the depositor; ? = inconclusive; · = no result shown; [ ] = another dose, or the depositor's remark. Sampled rows, rich in hits. Any-hit rate of the full collection: about 19%. Unless noted, the call rests on the fitted dose curve; in most records, active means well fitted curve in the direction sought with a large enough effect; inconclusive means small, poorly fitted or top-dose-only effect, or another doubt; inactive means no such curve, though single readings can be large; an effect the other way counts as inactive or inconclusive. On the % scale 0 is the no-effect control and ±100 the full control effect.
SMILES,Giardia kill,IL-1B inflam inh,TDP1 cell noCPT,TDP1 block,DT40 TDP1 CPT,ELG1 DNA repair
CCOC(=O)C1(C)Oc2ccccc2C(c2ccc(OC)cc2)=C1C(=O)OC (stereo not given),-1.7,-12.3,?,-8.2%[56.1 µM],?,?
CCN(CC)c1ccc(S(=O)(=O)N2CCOCC2)cc1NC(=O)COC(=O)/C=C/c1ccco1,7.8,-0.5,25.9µM*,·,23.1µM*,·
CCc1cccc(NS(=O)(=O)c2ccc3c(c2)N(C)CCO3)c1,0.6,0.0,?,7.8%,13µM*,-5.5%
COc1cccc(-c2ccc(=O)n(CC(=O)Nc3ccc(S(=O)(=O)NCC(C)C)cc3)n2)c1,·,·,·,2.6%,·,-3.4%
CC(=O)Nc1cccc(-c2ccnc3c2CC(C(=O)Nc2ccc(C(C)C)cc2)O3)c1 (stereo not given),·,-51.0*,11.6µM*,·,20.6µM*,·
COc1ccc(C(=O)Nc2ccc(N3CCN(C)CC3)cc2)cc1OC,0.4,-80.6*,-29.2%,·,5.3%,?
COc1ccc(OC(=O)c2cnn(-c3ccccc3)c2C)cc1,2.8,-4.5,-23.8%,-2.0%,-29.4%,?
COc1cc(=O)n2c(c1C(=O)N1CCc3ccccc3C1)CCN(Cc1ccc(CO)o1)CC2,·,·,-5.7%,·,11.7%,·
Cc1cc(C)cc(-n2ncc3c2CCCC3NC(=O)c2cc(C)[nH]n2)c1 (stereo not given),-1.8,-15.3,?,0.5%,?,?
COc1ccccc1N1CCN(S(=O)(=O)c2ccccc2)CC1,-8.4,-20.9,?,5.6%,?,?
CCOc1ccc(/C=N/NC(=O)COc2ccccc2-c2ccccc2)cc1,27.2,-4.3,?,1.0%,18.4µM*,-18.7%
CCc1nnc(NC(=O)C2CCN(c3ncnc4sc(C)c(C)c34)CC2)s1,-1.2,46.2,-14.3%,0.6%,-21.1%,?
CSc1ccc(-c2nc3cccc(C)n3c2Nc2ccc(Cl)cc2)cc1,·,·,7.31µM*,7.3%,9.2µM*,·
COc1ccc(C(=O)NCCNc2nc3c(C)cccc3cc2C#N)cc1,-20.9,?,20.6µM*,·,?,·
COc1ccc(NC(=O)C2(C)CCN2CCc2ccccc2)cc1OC (stereo not given),·,-8.0,?,·,?,·
COc1cc(/C=C/C(=O)c2ccc(F)cc2)cc(OC)c1OC,-0.1,-74.0*,16.4µM*,8.4%,?,?
COC(=O)c1c(OCCN2CCCCC2)cc(=O)n2c1CCN(Cc1cccc3nccnc13)CC2,·,·,-21.0%,·,-19.4%,·
COc1ccccc1N1CCN(Cc2cnc3ccc(Cl)cn23)CC1,-1.3,22.4,13µM*,·,23.1µM*,0.3%
Cc1ccc(-c2csc(Nc3ccc(C(=O)O)cc3)[n+]2Cc2ccccc2)cc1,-7.6,-10.7,?,5.4%,-23.8%,-24.2%
Cc1ccc(NS(=O)(=O)c2ccc(-c3cc(C)no3)cc2)c(Br)c1,·,·,8.2µM*,5.6%,11.6µM*,·
CCc1ccc(C(=O)c2cnc3ccc(C)cc3c2S(=O)(=O)c2ccc(OC)cc2)cc1,·,·,18.4µM*,3.9%,23.1µM*,·
O=S(=O)(c1ccc(-c2ccccn2)s1)N1CCC2(CC1)OCCO2,1.5,23.5,?,2.6%,-3.5%,?
O=C(CNC(=O)Cc1ccccc1)NCc1cccc(C(F)(F)F)c1,-2.3,5.2,-14.9%,2.3%[0.0935 µM],12.1%,12.1%
Cc1ccc(-n2c(O)c(/C=N/NC(=O)C3COc4ccccc4O3)c3ccccc3c2=O)cc1 (stereo not given),17.3,45.0,25.9µM*,10.1%,?,-17.0%
CCCCCCCCCCCCCCCC(=O)OC[C@H](O)[C@H]1OC(=O)C(O)=C1O,·,·,-2.3%,·,9.5%,·
SMILES,Giardia kill,IL-1B inflam inh,TDP1 cell noCPT,TDP1 block,DT40 TDP1 CPT,ELG1 DNA repair
COc1ccc(NC(=O)C2CCN(c3nc4ccccc4nc3C(F)(F)F)CC2)cc1,·,·,-19.3%,2.6%,-22.3%,·
Cc1cn(-c2cc(C(=O)Nc3ccc(C)c(NC(=O)C(=O)c4c[nH]c5ccccc45)c3)cc(C(F)(F)F)c2)cn1,-6.0,2.5,7.31µM*,5.9%,8.2µM*,?
Cc1c(C)c2c(cc(C)c3c(-c4ccc(Br)cc4)coc32)oc1=O,·,·,-1.4%,6.1%,2.9%,·
Cc1cc2c(NC3CCCCC3)ncnc2s1,1.6,-11.9,13µM*,·,?,-24.1%
Cc1cccc(-c2nc(SCC(=O)Nc3ccc4c(c3)OCO4)c(-c3ccccc3)[nH]2)c1,·,·,?,10.0%,20.6µM*,·
Cn1c(-c2ccc(C(C)(C)C)cc2)n[nH]c1=S,1.1,15.0,?,?,?,?
CCOC(=O)Cc1c(C)nc2c(-c3ccc(Cl)cc3)c(C(F)(F)F)nn2c1C,·,·,23.1µM*,-7.6%,23.1µM*,·
Cn1c(=O)oc2cc(S(=O)(=O)CCC(=O)Nc3ccccc3)ccc21,-5.4,-5.3,12.9%,1.9%,-2.4%,13.7%

# Source: PubChem BioAssay
